Among the data in PubChem BioAssay AID463173 (ICCB-Longwood Screening Facility, Harvard Medical School, 2010) are survival values, retold here.

In all, about 52,000 compounds went through this assay and about 4,300 (8.3%) were called active. What follows is part of a selection rich in actives, with near analogues and random picks from the rest. A number with no mark means an inactive call. Cut-off read from the data, not from the text of the source: active = survival mostly below about 52% (no sharp cut-off); inactive = mostly above about 56%.

The experiment deals with DeltatarO mutant. The experiment can be described thus: S. aureus survival, RN4220 and DeltatarO strains – OD600, teichoic acid synthesis inhibitors, primary screen (AID 463173). Conditions: S. aureus RN4220 wild type/DeltatarO growth, OD600, 18 h, hits give low values, screened at 18.75 µg/mL (by protocol).
Consider `CCc1cccc(NC(=O)Cn2nc(-c3ccc(OC)cc3)ccc2=O)c1`, for which the survival was 83%.
The value for `CC(C)Oc1ccc(CNS(=O)(=O)c2cnc(N)nc2)cc1` was 115%; that for `COc1cccc(-n2c(SCC(=O)Nc3nnc(C)s3)nc3c([nH]c4ccccc43)c2=O)c1` was 60%; that for `COC(=O)c1sccc1S(=O)(=O)N(CC(=O)NCc1ccccc1)c1ccc(C)cc1` was 95%.
Take `CCCCOc1ccc(C(=O)Nc2cccc(-c3nc4ccccc4o3)c2C)cc1`: the survival was 76%.
The value for `O=C(Nc1ccc(F)cc1)c1ccc(Cn2nc(N3CCN(c4ccccc4)CC3)ccc2=O)o1` was 82%.
Take `CCCCOC(=O)c1ccc(OC(=O)c2sc3ncn(Cc4ccccc4Cl)c(=O)c3c2C)cc1`: the survival is 90%.
The same measure for `Cc1sc(-c2cc3c([nH]c2=O)CC(c2ccccc2)CC3=O)nc1-c1ccc(Cl)cc1` (configuration not stated): 73%; for `Cc1cccc(NC(=O)c2cc(S(=O)(=O)N3CCc4ccccc43)ccc2F)c1C`: 65%; for `COc1ccc(NC(=O)CC(C)S(=O)(=O)c2cc3c(cc2C)NC(=O)CO3)cc1OC` (configuration not stated): 88%.
For the molecule `COc1ccc(C2C(C#N)=C(N)Oc3cc4c(cc32)OCO4)cc1` (configuration not stated), the survival is 79%.
The value for `COc1ccc(Cn2c(CNS(=O)(=O)c3ccc(C)c(C)c3)nc3cccnc32)cc1` was 17% (active).
The same measure for `Oc1ccc(NCc2ccccc2OCc2ccccc2Cl)cc1`: 52% (active).
The value for `CCOc1ccc(S(=O)(=O)N(CC(=O)NCCc2ccc(OC)cc2)c2ccccc2)cc1` was 92%.
With `Cc1cccn2c(=O)c3cc(C(=O)NCC(C)C)sc3nc12`, the survival is 63% (active).
With `O=C(COCc1cc(-c2ccc(F)cc2)on1)Nc1cccc(Cl)c1Cl`, the survival was 46% (active).
The value for `CCOC(=O)c1c(C)oc2nc(C)nc(NCC3CCN(Cc4ccc(C)cc4)CC3)c12` was 91%.
The same measure for `Cc1ccc(Cn2c(CN3CCN(c4cccc(Cl)c4)CC3)nc3c2c(=O)n(C)c(=O)n3C)cc1`: 107%; for `C=CCNC(=O)CSc1ccc(C)cc1`: 82%; for `Cc1cc(=O)[nH]c2nnc(SCC(=O)Nc3cc(C(F)(F)F)ccc3Cl)n12`: 116%.
The value for `CSc1cccc(NC(=O)Nc2ccccc2OCc2cc(=O)n3cc(C)ccc3n2)c1` was 102%; that for `Cc1ccc(C(=O)Nc2nnc(S(=O)(=O)N3c4ccccc4CC3C)s2)cc1` (configuration not stated) was 30% (active).
For the molecule `Cn1cnnc1SCC(N)=O`, the survival was 99%.
`O=C(Oc1ccc(Cl)cc1)c1cc(-c2ccc3c(c2)OCCO3)on1`: the survival was 116%.
The value for `COCCNC(=O)C(=O)Nc1c2c(nn1-c1ccccc1)CS(=O)(=O)C2` was 92%; that for `COc1cccc(CNC(=O)c2ccc(-c3nc(CS(=O)(=O)c4ccccc4)c(C)o3)cc2)c1` was 72%.
The same measure for `COc1ccccc1CNC(=O)c1cnc2sc(N3CCCCC3)nn2c1=O`: 66%.
